# Laboratory results published in PubChem BioAssay.
# The source made the active and inactive calls.
# Columns and labels:
# [1] = test system: Plasmodium falciparum Sir2 (PF13_0152, Sir2A); experiment: pfSir2 binders on small-molecule microarrays, primary screen, biochemical, small-molecule microarray, 635 nm fluorescence (AID 1098); details: small-molecule microarray binding, fluorescence 635 nm; higher = more signal;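 further: score merges spot fluorescence intensity with its signal-to-noise ratio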
# [2] = small-molecule microarray binders of probe aDKK1, primary screen, biochemical, biotinylated probe, 635/667 nm fluorescence (AID 1099); details: higher = more signal;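 further: score merges 667nm spot fluorescence with signal to noise across triplicate slides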
# [3] = small-molecule microarray binders of probe aCHRDL2, primary screen, biochemical, biotinylated probe, 635/667 nm fluorescence (AID 1100); details: higher = more signal
# [4] = splicing luciferase reporter signal modulators, primary screen, spliceosome inhibition project, cell-based, HEK293, splice +/- reporter (AID 1101); details: luminescence, 24 h, higher = more signal, called active from +8 up or from −8 down;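 further: HEK293 cells carrying a splicing-competent luciferase reporter gene; test concentration not given here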
# [5] = biological target: Fibroblast growth factor 10 (Homo sapiens) (UniProt O15520); experiment: FGF10 binders on small-molecule microarrays, primary screen, biochemical, small-molecule microarray, 635 nm fluorescence (AID 1102); details: FGF10 binding, fluorescence 635 nm, higher = more signal
# Sequence of Fibroblast growth factor 10 (Homo sapiens) (O15520 whole entry, looked up): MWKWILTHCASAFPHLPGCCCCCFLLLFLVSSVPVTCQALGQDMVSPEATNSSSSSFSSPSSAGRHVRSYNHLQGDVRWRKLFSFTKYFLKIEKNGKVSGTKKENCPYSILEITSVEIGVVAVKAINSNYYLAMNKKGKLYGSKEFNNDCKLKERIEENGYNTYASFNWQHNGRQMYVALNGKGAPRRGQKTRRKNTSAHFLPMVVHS
# [6] = test system: glycogen synthase kinase-3 (GSK3A per assay name; protocol says GSK3B); experiment: GSK3 binders on small-molecule microarrays, primary screen, biochemical, small-molecule microarray, 635 nm fluorescence, GSK3A (AID 1103); details: small-molecule microarray binding, fluorescence 635 nm; higher = more signal; further: the record names both GSK3A and GSK3B
# [7] = biological target: Epidermal growth factor receptor (Homo sapiens) (UniProt P00533); experiment: EGFR binders on small-molecule microarrays, primary screen, biochemical, small-molecule microarray, 635 nm fluorescence (AID 1104); details: EGFR binding, higher = more signal;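 further: score merges 667 nm emission intensity with spot signal to noise over triplicate slides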
# Sequence of Epidermal growth factor receptor (Homo sapiens) (P00533 whole entry, looked up): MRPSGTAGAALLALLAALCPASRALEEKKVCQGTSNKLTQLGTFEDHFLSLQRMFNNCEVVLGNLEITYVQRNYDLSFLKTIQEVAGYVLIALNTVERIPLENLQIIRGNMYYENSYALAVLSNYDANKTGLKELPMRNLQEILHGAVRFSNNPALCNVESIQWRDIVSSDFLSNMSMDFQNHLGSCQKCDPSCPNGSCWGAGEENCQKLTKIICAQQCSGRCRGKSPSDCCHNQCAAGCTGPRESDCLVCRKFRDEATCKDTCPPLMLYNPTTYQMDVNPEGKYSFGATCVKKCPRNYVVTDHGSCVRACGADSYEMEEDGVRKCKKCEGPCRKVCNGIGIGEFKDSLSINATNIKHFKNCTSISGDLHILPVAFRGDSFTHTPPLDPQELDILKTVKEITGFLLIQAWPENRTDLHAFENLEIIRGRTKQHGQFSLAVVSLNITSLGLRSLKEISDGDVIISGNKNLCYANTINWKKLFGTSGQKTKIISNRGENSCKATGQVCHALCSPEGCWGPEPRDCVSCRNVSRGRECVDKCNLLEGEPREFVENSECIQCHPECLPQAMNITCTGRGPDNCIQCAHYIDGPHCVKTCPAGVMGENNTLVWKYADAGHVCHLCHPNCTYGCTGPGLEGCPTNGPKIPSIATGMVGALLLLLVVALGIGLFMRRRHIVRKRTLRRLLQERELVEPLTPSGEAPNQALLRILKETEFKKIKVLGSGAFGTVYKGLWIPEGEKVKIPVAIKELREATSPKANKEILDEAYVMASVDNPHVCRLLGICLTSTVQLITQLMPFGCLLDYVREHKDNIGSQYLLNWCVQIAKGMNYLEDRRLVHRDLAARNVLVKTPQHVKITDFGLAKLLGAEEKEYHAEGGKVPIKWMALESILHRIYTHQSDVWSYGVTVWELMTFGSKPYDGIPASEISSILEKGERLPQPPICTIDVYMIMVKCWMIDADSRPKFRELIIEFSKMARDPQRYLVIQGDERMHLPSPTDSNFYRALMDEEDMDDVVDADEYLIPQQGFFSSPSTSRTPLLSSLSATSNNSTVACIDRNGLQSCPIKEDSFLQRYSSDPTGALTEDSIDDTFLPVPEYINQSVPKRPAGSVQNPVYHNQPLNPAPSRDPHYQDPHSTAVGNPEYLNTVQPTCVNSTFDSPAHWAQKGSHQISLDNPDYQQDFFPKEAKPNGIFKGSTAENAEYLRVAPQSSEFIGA
# [8] = biological target: Follistatin-related protein 3 (Homo sapiens) (UniProt O95633); experiment: FSTL3 binders on small-molecule microarrays, primary screen, biochemical, small-molecule microarray, 635 nm fluorescence (AID 1105); details: FSTL3 binding, higher = more signal;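 further: score merges emission near 667 nm and signal to noise per printed spot across three slides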
# Sequence of Follistatin-related protein 3 (Homo sapiens) (O95633 whole entry, looked up): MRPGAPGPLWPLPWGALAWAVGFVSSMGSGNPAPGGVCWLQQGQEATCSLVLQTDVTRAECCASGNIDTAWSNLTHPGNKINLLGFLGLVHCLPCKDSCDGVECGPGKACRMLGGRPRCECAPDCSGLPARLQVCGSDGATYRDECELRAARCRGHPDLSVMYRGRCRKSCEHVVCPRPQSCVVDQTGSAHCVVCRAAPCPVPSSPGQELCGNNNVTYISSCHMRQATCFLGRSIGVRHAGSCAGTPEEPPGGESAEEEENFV
# [9] = biological target: Dickkopf-related protein 1 (Homo sapiens) (UniProt O94907); experiment: DKK1 binders on small-molecule microarrays, primary screen, biochemical, small-molecule microarray, 635 nm fluorescence scan (AID 1106); details: DKK1 binding, higher = more signal;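 further: score merges emission near 667 nm with signal to noise over three replicate slides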
# Sequence of Dickkopf-related protein 1 (Homo sapiens) (O94907 whole entry, looked up): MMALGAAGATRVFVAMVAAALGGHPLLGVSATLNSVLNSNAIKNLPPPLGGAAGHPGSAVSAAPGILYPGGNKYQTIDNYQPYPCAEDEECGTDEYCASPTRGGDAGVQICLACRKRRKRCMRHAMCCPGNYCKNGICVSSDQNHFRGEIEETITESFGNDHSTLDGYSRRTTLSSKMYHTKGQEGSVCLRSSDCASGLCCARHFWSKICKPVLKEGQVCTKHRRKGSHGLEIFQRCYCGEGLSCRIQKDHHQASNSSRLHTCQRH
# [10] = test system: Inhibin beta A chain (activin A); experiment: INHBA (activin A) binders on microarrays, primary screen, biochemical, small-molecule microarray, 635 nm fluorescence scan (AID 1107); details: small-molecule microarray binding, higher = more signal;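 further: mouse activin A protein probed at 4.33 µg/mL on printed slides; score merges bound-protein fluorescence near 667 nm with spot signal-to-noise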
# [11] = test system: Human papillomavirus type 1a protein E7 (residues 44-93); experiment: HPV1a E7 fragment binders on microarrays, primary screen, biochemical, small-molecule microarray, residues 44-93, 635 nm fluorescence (AID 1108); details: small-molecule microarray binding, fluorescence 635 nm; higher = more signal;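 further: E7 fragment applied at 1 µg/mL in TBST for 1 h at 4 C; score combines spot fluorescence with its signal to noise ratio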
# [12] = modulators of HCV replicon luciferase signal, primary screen, HCV replication inhibitor project, Huh7 cells, luciferase reporter (AID 1109); details: 48 h, higher = more signal;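 further: huh7 hepatoma cells harbouring a luciferase neomycin HCV replicon reporter; luciferase luminescence as measure of HCV replicon replication; test concentration not given here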
# [13] = biological target: Left-right determination factor 2 (Homo sapiens) (UniProt O00292); experiment: LEFTY2 binders on small-molecule microarrays, primary screen, biochemical, small-molecule microarray, 635 nm fluorescence scan (AID 1110); details: LEFTY2 binding, higher = more signal
# Sequence of Left-right determination factor 2 (Homo sapiens) (O00292 whole entry, looked up): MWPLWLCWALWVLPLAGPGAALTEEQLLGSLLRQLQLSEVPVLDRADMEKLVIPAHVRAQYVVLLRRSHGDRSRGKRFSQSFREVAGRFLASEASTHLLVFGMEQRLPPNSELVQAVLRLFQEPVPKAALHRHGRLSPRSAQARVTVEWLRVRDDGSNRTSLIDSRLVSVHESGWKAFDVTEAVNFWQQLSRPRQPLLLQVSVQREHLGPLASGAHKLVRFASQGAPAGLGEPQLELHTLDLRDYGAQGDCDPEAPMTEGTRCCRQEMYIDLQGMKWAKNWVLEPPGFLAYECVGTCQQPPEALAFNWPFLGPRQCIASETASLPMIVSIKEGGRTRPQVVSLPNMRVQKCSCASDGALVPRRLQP
# [14] = biological target: Calmodulin-1 (Homo sapiens) (UniProt P0DP23); experiment: CALM1 binders on microarrays, EGTA buffer, profiling panel, biochemical, small-molecule microarray, Cy5-labelled CALM1 (AID 1111); details: Cy5-CALM1 binding fluorescence, higher = more signal;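 further: labelled calmodulin applied in Tris saline Tween buffer holding calcium plus EGTA and DTT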
# [15] = biological target: Calmodulin-1 (Homo sapiens) (UniProt P0DP23); experiment: calcium-bound CALM1 binders on microarrays, profiling panel, artefact control for SMM control-protein annotation, biochemical, small-molecule microarray, Cy5-labelled CALM1, plus calcium (AID 1112); details: Cy5-CALM1 binding fluorescence, higher = more signal;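 further: score merges spot fluorescence with signal to noise from triplicate slides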
# [16] = small-molecule microarray binders of probe aWnt5a, primary screen, biochemical, biotinylated probe, 635/667 nm fluorescence (AID 1113); details: higher = more signal;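 further: score merges 667 nm fluorescence intensity with signal-to-noise per printed feature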
# [17] = small-molecule microarray binders of probe aShh, primary screen, biochemical, biotinylated probe, 635/667 nm fluorescence (AID 1114); details: higher = more signal;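 further: probe is biotin-labelled aShh protein from a stem cell growth factor screen; measures binding of labelled protein to compounds printed on the slide; score merges feature fluorescence at 667 nm with signal-to-noise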
# [18] = small-molecule microarray binders of probe aNog, primary screen, biochemical, biotinylated probe, 635/667 nm fluorescence (AID 1115); details: higher = more signal;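 further: probe is biotinylated aNog protein used at 0.15 µg/mL for 1 h at 4 C; z-score combines 667 nm fluorescence of each spot with its signal to noise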
# [19] = biological target: Torsin-1A-interacting protein 1 (Homo sapiens) (UniProt Q5JTV8); experiment: LAP1 binders from COS7 cell lysate, primary screen, small-molecule microarray, 635/667 nm fluorescence (AID 1116); details: COS7-hLAP1 lysate binding, 635 nm fluorescence, higher = more signal
# Sequence of Torsin-1A-interacting protein 1 (Homo sapiens) (Q5JTV8 whole entry, looked up): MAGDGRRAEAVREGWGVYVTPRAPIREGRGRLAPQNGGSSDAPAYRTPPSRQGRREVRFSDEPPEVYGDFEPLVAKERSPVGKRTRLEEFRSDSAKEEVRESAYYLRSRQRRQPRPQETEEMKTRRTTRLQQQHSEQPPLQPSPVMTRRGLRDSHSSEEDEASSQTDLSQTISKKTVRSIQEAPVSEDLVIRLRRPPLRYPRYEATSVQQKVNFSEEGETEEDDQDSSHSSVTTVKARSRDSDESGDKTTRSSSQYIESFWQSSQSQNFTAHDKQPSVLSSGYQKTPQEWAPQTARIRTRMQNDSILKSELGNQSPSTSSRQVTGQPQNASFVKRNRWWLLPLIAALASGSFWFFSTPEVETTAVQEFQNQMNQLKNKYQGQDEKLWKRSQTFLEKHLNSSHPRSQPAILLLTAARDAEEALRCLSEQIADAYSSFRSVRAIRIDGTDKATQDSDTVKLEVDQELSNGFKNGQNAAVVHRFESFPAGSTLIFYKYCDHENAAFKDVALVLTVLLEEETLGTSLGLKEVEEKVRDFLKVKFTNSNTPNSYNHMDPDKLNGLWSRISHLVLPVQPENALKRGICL
# [20] = biological target: Alpha-bungarotoxin (Bungarus multicinctus) (UniProt P60615); experiment: alpha-bungarotoxin binders on microarray, profiling panel, artefact control for SMM control protein annotation, biochemical, small-molecule microarray, Alexa647 label, 635/667 nm fluorescence (AID 1117); details: alpha-BTX-A647 binding fluorescence, higher = more signal
# Sequence of Alpha-bungarotoxin (Bungarus multicinctus) (P60615 whole entry, looked up): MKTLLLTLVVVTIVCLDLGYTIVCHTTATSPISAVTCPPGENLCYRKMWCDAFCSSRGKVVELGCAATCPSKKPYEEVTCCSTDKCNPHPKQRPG
SMILES,composite z-score [1],composite z-score [2],composite z-score [3],z-score [4],composite z-score [5],composite z-score [6],composite z-score [7],composite z-score [8],composite z-score [9],composite z-score [10],composite z-score [11],z-score [12],composite z-score [13],composite z-score [14],composite z-score [15],composite z-score [16],composite z-score [17],composite z-score [18],composite z-score [19],composite z-score [20]
C[C@@H]1C=CCC(=O)OC[C@H](C)C(=O)N[C@@H](Cc2ccccc2)C(=O)OC1,-0.0137,-0.526,-0.683,-1.03 (inactive),0.3,-0.0825,0.643,0.582,0.909,-0.289,-0.118,0.962,0.786,-0.273,-0.62,-0.118,-0.414,-0.17,-0.232,-0.0092
CCOC(=O)CCN1C(=O)[C@H]2[C@H]3[C@H](O)[C@H](O)CC(=NO[C@@H]4O[C@H](CO)[C@@H](O)[C@H](O)[C@H]4O)[C@H]3CC[C@H]2C1=O,0.29,0.198,-0.141,-0.265 (inactive),0.655,0.822,0.563,0.231,0.315,0.401,0.0713,0.587,0.523,0.112,-0.847,-0.0286,-0.156,-0.0309,-0.127,0.263
C=CC[C@@H]1C=C[C@H](ON=C(C)CCN2CCCCc3nc(C)c(C)cc32)[C@@H](CO)O1,1.14,-0.406,-0.804,-0.102 (inactive),0.497,1.29,1.51,1.43,1.63,1.5,0.322,-0.197,1.25,-0.937,-1.72,-0.0276,0.0684,-0.444,0.533,-0.102
C#CCCCON=C1[C@H]2CCn3c(=O)n([C@@H](CC)c4ccccc4)c(=O)n3[C@H]2[C@H](O)[C@@H]2O[C@H]12,1.1,-0.175,-0.317,6.03 (inactive),0.581,-0.51,0.179,0.34,0.209,0.228,-0.194,-3.43,0.0878,-0.184,-0.483,-0.0799,-0.0295,-0.35,-0.0356,-0.151
COC(=O)[C@H](C)NC(=O)CCC1CC(OC(=O)NCc2ccc3c(c2)OCO3)CC2(CCCC(COC(=O)NCCc3ccc(Cl)cc3)O2)O1 (stereo not given in full),0.207,-0.146,-0.589,-0.51 (inactive),0.382,0.591,0.351,0.762,1.87,0.219,0.536,-0.562,1.13,-0.209,-0.97,-0.0367,0.0893,-0.111,0.288,0.202
C=CC[C@@H]1C=C[C@H](ON=C(C)CCN2CCCc3nc(C)c(C)cc32)[C@@H](CO)O1,1.14,0.381,0.331,0.0487 (inactive),1.01,1.15,0.759,1.47,1.32,2.04,0.298,-0.839,1.14,-0.0351,-1.43,0.264,0.586,0.525,1.83,0.366
CC[C@@H](c1ccccc1)n1c(=O)n2n(c1=O)[C@H]1[C@H](O)[C@@H]3O[C@@H]3C(=NOCc3ccccc3)[C@H]1CC2,0.217,-0.148,-0.406,2.5 (inactive),0.487,-0.0586,0.123,0.489,0.235,0.517,0.502,-4.13,0.244,0.207,-0.258,-0.107,-0.0146,-0.0606,-0.0058,0.919
COc1ccc(-c2cnnc(CCCn3ccnc3-c3ccccc3)n2)cc1,0.442,0.0096,-0.592,-1.04 (inactive),0.7,0.7,0.929,1.37,1.02,0.327,0.412,-2.57,0.774,0.212,-0.686,-0.103,-0.0769,-0.395,0.917,0.587
CCOC(=O)[C@H](Cc1ccccc1)NC(=O)CCC1CC(OC(=O)NCc2ccc3c(c2)OCO3)CC2(CCCC(COC(=O)NCCCN3CCCC3=O)O2)O1 (stereo not given in full),0.465,-0.505,-0.431,-0.199 (inactive),0.573,0.852,0.494,0.645,0.543,0.312,1.35,-1.93,0.56,0.972,0.356,-0.0607,-0.229,-0.0604,0.799,0.426
CCCNC(=O)OC[C@H]1O[C@H](CCON=C2C[C@@H](O)[C@@H](O)[C@@H]3[C@@H]4C(=O)N(CC)C(=O)[C@@H]4CC[C@@H]23)C=C[C@@H]1Oc1ccc(OC)cc1,0.874,-0.04,-0.39,0.264 (inactive),0.55,1.05,0.611,1.07,1.35,0.157,0.938,-1.33,0.928,0.0716,-0.795,-0.141,0.531,0.084,-0.0137,0.512
CC(=O)OC[C@H]1O[C@H](CCON=C(C)C)C=C[C@@H]1OC(C)=O,0.475,-0.22,0.116,0.384 (inactive),-0.0068,-0.329,0.187,0.296,0.41,1.12,-0.306,-0.684,0.304,-0.42,-0.268,-0.152,-0.0769,-0.324,0.3,0.501
O=C1CCCC=C1C(O)COCc1ccccc1 (stereo not given),0.179,-0.32,-0.344,-0.0937 (inactive),-0.146,-1.62,-0.137,-0.171,-0.126,0.53,-1.61,-0.45,-0.0061,-0.0384,-1.3,0.026,-0.269,-0.172,0.381,0.032
